In the supplement of paper PMC6279402:
Structures can show the parent of a compound that is named as a salt. ± gives the standard deviation of the averaged measurements.

System: A549
Test: relative viability (normalised to negative control = 1, bortezomib = 0) (fraction); higher = less cytotoxic
Conditions: inflammatory serum-free RHB-A with cytokines + LPS, 5 d + 24 h CellTiter-Blue
[1] = compound 30 nM, GSK126 pretreatment: 5 uM GSK126
[2] = compound 30 nM, GSK126 pretreatment: none (vehicle)
[3] = compound 300 nM, GSK126 pretreatment: 5 uM GSK126
[4] = compound 300 nM, GSK126 pretreatment: none (vehicle)

Row | Structure (SMILES) | relative viability [1] | relative viability [2] | relative viability [3] | relative viability [4]
1 | COc1cc(OC)c(/C=C/S(=O)(=O)Cc2ccc(OC)c(NCC(=O)O)c2)c(OC)c1 | 0.4 ± 0.058 | 0.303 ± 0.018 | 0.352 ± 0.015 | 0.245 ± 0.035
2 | Cc1cc(Nc2cc(N3CCN(C)CC3)nc(/C=C/c3ccccc3)n2)n[nH]1 | 0.897 ± 0.13 | 0.929 ± 0.11 | 0.827 ± 0.17 | 0.769 ± 0.04
3 | O=C(O)C(=O)O.[NH-][C@@H]1CCCC[C@H]1[NH-].[Pt+2] [Oxaliplatin] | 0.792 ± 0.077 | 0.782 ± 0.1 | 0.79 ± 0.088 | 0.796 ± 0.037
4 | CO[C@H](C(=O)[C@@H](O)[C@@H](C)O)[C@@H]1Cc2cc3cc(O[C@H]4C[C@@H](O[C@H]5C[C@@H](O)[C@H](O)[C@@H](C)O5)[C@H](O)[C@@H](C)O4)c(C)c(O)c3c(O)c2C(=O)[C@H]1O[C@H]1C[C@@H](O[C@H]2C[C@@H](O[C@H]3C[C@](C)(O)[C@H](O)[C@@H](C)O3)[C@@H](O)[C@@H](C)O2)[C@H](O)[C@@H](C)O1 [Plicamycin] | 0.1 ± 0.012 | 0.183 ± 0.058 | 0.00825 ± 0.00088 | 0.0263 ± 0.0054
5 | NC1(Cc2ccc(Cl)cc2)CCN(c2ncnc3[nH]ccc23)CC1 | 0.832 ± 0.029 | 0.844 ± 0.05 | 0.839 ± 0.1 | 0.875 ± 0.023
6 | Nc1nc(N)c2nc(-c3cccc(O)c3)c(-c3cccc(O)c3)nc2n1 | 0.719 ± 0.028 | 0.683 ± 0.014 | 0.664 ± 0.14 | 0.776 ± 0.075
7 | CC/C(=C(\c1ccccc1)c1ccc(OCCN(C)C)cc1)c1ccccc1 [Tamoxifen citrate] | 0.967 ± 0.075 | 0.863 ± 0.019 | 0.909 ± 0.13 | 0.972 ± 0.024
8 | C=CC(=O)Nc1cccc(Oc2nc(Nc3ccc(N4CCN(C)CC4)cc3)ncc2Cl)c1 | 0.802 ± 0.067 | 0.82 ± 0.095 | 0.132 ± 0.07 | 0.0677 ± 0.014
9 | CC[C@H](Nc1ncnc2nc[nH]c12)c1nc2cccc(F)c2c(=O)n1-c1ccccc1 | 0.899 ± 0.11 | 0.876 ± 0.1 | 0.878 ± 0.08 | 0.852 ± 0.035
10 | O=C(CCCCCCC(=O)Nc1ccccc1)NO [Vorinostat; SAHA] | 0.83 ± 0.15 | 0.868 ± 0.073 | 0.891 ± 0.17 | 1 ± 0.19
11 | COc1cccc(-c2cc(=O)c3ccccc3o2)c1N | 0.734 ± 0.07 | 0.794 ± 0.057 | 0.726 ± 0.19 | 0.825 ± 0.078
12 | CCCCCOC(=O)Nc1nc(=O)n([C@@H]2O[C@H](C)[C@@H](O)[C@H]2O)cc1F [Capecitabine] | 0.858 ± 0.12 | 0.867 ± 0.12 | 0.892 ± 0.14 | 0.965 ± 0.12
13 | CCOc1cc2ncc(C#N)c(Nc3ccc(OCc4ccccn4)c(Cl)c3)c2cc1NC(=O)/C=C/CN(C)C [Neratinib] | 0.713 ± 0.16 | 0.675 ± 0.14 | 0.196 ± 0.014 | 0.183 ± 0.014
